# Assay outcomes: PubChem BioAssay, Broad Institute
# Vif inh: HIV Vif self-association inhibitors, primary screen, imaging, HEK293T, single point. HEK293T cells, Vif self-association by quenched fluorescence, 24 h. inhibition, % at 7.49 µM. 0.35% of 340,000 active. AID 602346, 2012; in the data active means inhibition above about 50%, passing the limit was not always enough; inconclusive means no clear call, values can overlap the other calls; inactive means below about 31%
# esBAF inh: Bmi1 luciferase reporter increase in mESCs, primary screen, esBAF inhibitor project, mouse ES cells, Bmi1 luciferase knock-in, single point. reporter increase, % at 12.5 µM. AID 602393, 2012. 2% of 350,000 active. 24 h; 100% = twice the neutral-well signal; in the data active means activation above about 40%; inconclusive means no clear call, values can overlap the other calls;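 further: a rise in the Bmi1 reporter signal indicates esBAF inhibition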
# HSF1 inh: HSF1 inhibitors in luciferase reporter cells, primary screen, cell-based, NIH3T3, luminescence. NIH3T3-HGL HSE-luciferase, MG132-induced, luminescence 8 h; active compounds read low. activity change, negative = inhibition, % at 7.5 µM (by protocol). 0.77% of 300,000 active;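 active means more than half of replicate wells show activity change below -50%, luminescence cut by over half; inconclusive means some wells, but at most half, below -50%; inactive means no replicate well below -50%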;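 further: luciferase reports HSF-1 transcriptional activity via heat shock element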
# HSF1 activator: HSF-1 activators, primary screen, NIH3T3-HGL cells, MG132 stress, luminescence, single point | NIH3T3-HGL HSF-1 luciferase reporter, 8 h; 100% = twice DMSO control signal | activation, % at 9 µM | 1.7% of 300,000 active;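 active means mean replicate activation of at least 50% with a set share of replicates each reaching 50%; inconclusive means only one of those two conditions met; inactive means mean below 50% and too few replicates reaching it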
# esBAF Ring1 qPCR: Ring1 mRNA increase in mouse ESCs, confirmation, esBAF inhibitor project, cell-based, mouse ESC, RT-qPCR, cherry-pick; mouse ESC E14, Ring1 mRNA RT-qPCR fold change; 550 tested, under 10 active; fold change at 33 µM; shares compounds with esBAF inh;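 active means Ring1 gene expression raised more than 2-fold over untreated cells in both replicates at either tested dose; inconclusive means only one replicate above 2-fold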;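 further: Ring1 transcript normalised to actin housekeeping signal by TaqMan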
# esBAF Fgf4 qPCR: Fgf4 mRNA decrease in mouse ESCs, confirmation, esBAF inhibitor project, cell-based, mouse ESC, RT-qPCR, cherry-pick. mouse ESC E14, Fgf4 mRNA qPCR fold change; active compounds read low. shares compounds with esBAF inh. Fgf4 expression fold change at 33 µM. 4% of 550 active;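 active means Fgf4 expression under 0.8 fold of control in both repeat measurements at one or both tested doses; inconclusive means under 0.8 fold in just a single repeat measurement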;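 further: Fgf4 transcript normalised to actin in duplex TaqMan qPCR; cells exposed to compound for 24 h before lysis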
# Bmi1 derepress: esBAF inhibition via Bmi1 de-repression, confirmation, cell-based, RT-qPCR, mouse ESC, single point, cherry-pick; AID 743180, 2013; shares compounds with esBAF inh; fold change at 33 µM; 550 tested, under 10 active; mouse ESE14 ES cells, Bmi1 mRNA qPCR fold; active compounds read high;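 active means Bmi1 expression fold change above 6 at either tested concentration, seen in replicate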;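 further: higher fold means more Bmi1 de-repression and stronger esBAF inhibition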
# A549 cytotox: A549 cell cytotoxicity, cytotoxicity control, plate reader, single point, cherry-pick; AID 743188, 2013; 550 tested, under 10 active; cell viability change % (negative = cytotoxic), % at 25 µM, hits read low; shares compounds with esBAF inh; call rule not given here
# HepG2 tox SP: HepG2 cell cytotoxicity, cytotoxicity control, plate reader, single point, cherry-pick | AID 743189, 2013 | activity change, negative = inhibition, % at 25 µM | shares compounds with esBAF inh | 4% of 550 active | active compounds read low; in the data active means activity change below about -50%
# HEK293 tox SP: HEK293 cell cytotoxicity, cytotoxicity control, plate reader, single point, cherry-pick; shares compounds with esBAF inh; activity change, negative = inhibition, % at 25 µM, hits read low; 3% of 550 active; in the data active means activity change below about -38%, passing the limit was not always enough
# Numbers stand for hits; . = inactive; ? = inconclusive; / = no result shown. A selection: hits, their analogues and other compounds. The true share with any hit is near 3.4%.
SMILES,Vif inh,esBAF inh,HSF1 inh,HSF1 activator,esBAF Ring1 qPCR,esBAF Fgf4 qPCR,Bmi1 derepress,A549 cytotox,HepG2 tox SP,HEK293 tox SP
CC(=O)Nc1ccc2nc(SCC(=O)Nc3ccc(N4CCOCC4)c(Cl)c3)sc2c1,.,48,.,.,.,.,.,.,.,.
Cc1ccc(SCCN2CCC(C)CCC2=O)cc1 (stereo unspecified),/,83,.,.,.,?,.,.,.,.
CCOC(=O)c1ccc(NC(=O)N2CCc3ccccc3C2)cc1,.,.,.,.,/,/,/,/,/,/
CC1(C)Cc2c(c(N3CCCC3)nc3sc(C(=O)Nc4ccccc4)c(N)c23)CO1,.,59,.,.,.,.,.,.,.,.
CN(C)c1ccc(CNc2nc3cc(-c4ccc(F)cc4)sc3c(=O)n2C)cc1,.,77,/,/,.,.,.,.,.,.
Cc1ccc(NC(=O)c2ccnc(C(C)(C)C)c2)cc1,.,71,.,.,.,.,.,.,.,.
COc1ccc(-c2ccc3oc(-c4ccsc4)cc(=O)c3c2)cn1,.,68,/,/,.,.,.,.,.,.
C[C@@H]1CCCCO[C@H](CN(C)Cc2ccc(Cl)c(Cl)c2)[C@@H](C)CN([C@H](C)CO)C(=O)c2cc(NC(=O)NC3CCCCC3)ccc2O1,/,.,/,/,/,/,/,/,/,/
Cc1ccc(N=Nc2cc(C)ccc2O)c(C)c1,.,87,.,.,.,?,.,.,-50,.
COc1ccc(S(=O)(=O)Nc2cccc3c2O[C@@H](CN(C)C(=O)Nc2ccc4c(c2)OCO4)[C@H](C)CN([C@H](C)CO)C3=O)cc1,/,.,/,/,/,/,/,/,/,/
Cc1ccc2nc(-c3cccc(N)c3)[nH]c2c1,.,/,.,.,/,/,/,/,/,/
Nc1cc(OCc2ccccc2)ccc1OCc1ccccc1,.,83,/,/,.,?,.,.,.,.
C[C@H](CO)N1C[C@H](C)[C@H](CN(C)C)OCCCC[C@H](C)Oc2ccc(NC(=O)Nc3ccc(F)cc3)cc2C1=O,/,.,/,/,/,/,/,/,/,/
CC(C)(C)C(=O)N1CCN(c2nc3ccc(Br)cc3s2)CC1,.,93,.,.,.,.,.,.,.,.
CN1c2ccc(-c3ccccc3F)cc2[C@H]2[C@H](CCN2S(=O)(=O)c2ccc(F)cc2)[C@H]1CO,/,.,/,/,/,/,/,/,/,/
CO[C@H]1CN(C)C(=O)c2ccc(NC(=O)c3ccc(F)cc3)cc2OC[C@H](C)N(C(=O)CC2CC2)C[C@H]1C,/,.,/,/,/,/,/,/,/,/
Cc1ccc(OCc2nc(-c3ccc(Cl)cc3)n[nH]2)cc1,.,.,.,.,/,/,/,/,/,/
COC(=O)c1sc(Nc2ccccc2)nc1C,.,65,.,.,.,.,.,.,.,.
O=C(NCCO)c1cccc(-c2cnc3c(Nc4cccc(OC(F)(F)C(F)F)c4)nccn23)c1,.,71,/,/,.,?,.,.,.,.
COc1ccc2ccccc2c1CN(C)Cc1ccccc1,.,.,.,.,/,/,/,/,/,/
CCC(=O)Nc1ccc2c(c1)C(=O)N(C)[C@@H]1CC[C@@H](CC(=O)NCC3CCCCC3)O[C@@H]1CO2,/,.,/,/,/,/,/,/,/,/
Cc1cc(F)ccc1-c1cc(C(=O)Nc2ccc(F)cc2)[nH]n1,.,71,/,/,.,.,.,.,.,.
COc1cc(C2C3=C(COC3=O)Oc3cc4c(cc32)OCO4)cc(OC)c1OC (stereo unspecified),.,/,/,/,/,/,/,/,/,/
CO[C@@H]1CC[C@@H]2CCN(C)C(=O)[C@@H](C)CN(C)C(=O)c3cc(C#N)ccc3OC[C@@H]1O2,/,.,/,/,/,/,/,/,/,/
Cc1ccc(N=Nc2c(N)nn3c(N)c(C#N)c(C)nc23)cc1,.,.,.,.,/,/,/,/,/,/
SMILES,Vif inh,esBAF inh,HSF1 inh,HSF1 activator,esBAF Ring1 qPCR,esBAF Fgf4 qPCR,Bmi1 derepress,A549 cytotox,HepG2 tox SP,HEK293 tox SP
O=C(Nc1ccccc1)C(c1ccccc1)c1ccccc1,.,.,.,.,/,/,/,/,/,/
CC(C)N(C[C@@H]1[C@@H](c2ccccc2)[C@H](CO)N1S(C)(=O)=O)C(=O)CN(C)C,/,.,/,/,/,/,/,/,/,/
CCCC(=O)N1CCN(c2nc3ccc(Br)cc3s2)CC1,.,66,.,.,.,.,.,.,.,.
CC(=O)N1[C@H](C(=O)N[C@H](C)c2ccccc2)[C@@H](CO)[C@@H]2Cn3c(cccc3=O)[C@@H]21,/,.,/,/,/,/,/,/,/,/
OC(c1ccccc1)c1nc(/C=C/c2ccccc2)cs1 (stereo unspecified),.,59,/,/,.,?,.,.,.,.
COc1ccc(C#Cc2cnc3c(c2)C(=O)N([C@H](C)CO)C[C@H](C)[C@H](CN(C)C(=O)c2ccccc2F)O3)cc1,/,.,/,/,/,/,/,/,/,/
CCN1C(=O)C(=CC=CN(C)c2ccccc2)SC1=S,.,84,/,/,.,.,.,.,.,.
Nc1nc(SCc2ccccc2)cc(SCc2ccccc2)n1,.,65,/,/,.,.,.,.,.,.
Oc1ccc2ccccc2c1CNc1ccccn1,.,.,.,.,/,/,/,/,/,/
O=C(CC(=O)c1ccccc1)c1ccccc1,.,86,/,/,.,.,.,.,.,.
CC(=O)N(C)c1nc(-c2ccc(Cl)cc2)cs1,.,74,.,.,.,.,.,.,.,.
O=C(Nc1cccc(O)c1)c1ccc(Br)cc1,/,57,.,.,.,.,.,.,.,.
Cc1ccc(C(=O)Nc2ccc(Br)c(C(F)(F)F)c2)cc1,.,74,.,.,.,.,.,.,.,-56
CNC(=O)C[C@H]1CC[C@H]2[C@@H](COc3ccc(NC(=O)c4ccc(C#N)cc4)cc3C(=O)N2C)O1,/,.,/,/,/,/,/,/,/,/
Cc1c(Cl)cccc1NC(=O)c1cc(C2CC2)on1,.,67,.,.,.,.,.,.,.,.
CCc1ccccc1NC(=O)c1cc(-c2cccc(O)c2)on1,/,79,.,.,.,?,.,.,.,.
Cc1ccc(C)c2nc3sc(C(=O)N4CCOCC4)c(N)c3cc12,.,/,.,.,/,/,/,/,/,/
